For this assay, the target named is AMP-activated protein kinase, AMPK (Homo sapiens) (UniProt P54646+O43741+P54619+Q9UGJ0+Q9Y478+Q13131+Q9UGI9). In words: AMP-dependent Kinase enzyme assay. An in vitro enzyme assay that detects ADP turnover that is directly proportional to AMPK activity. This uses naive AMPK that is activated during the assay with MK-8722. As to conditions: 30 µM. Type of assay: functional. On the set-up: scale not given: direction of the effect not stated beside the values.
Turning to `CNC(=O)C1CN(C(=O)Cc2ccc(OC)cc2)Cc2cn(C)nc21` (stereo not given), the Percent Effect was -3.48%.
Turning to `CN1C[C@@H]2CC[C@H](CC1=O)N2C(=O)c1ccc(-c2ccccc2)[nH]c1=O`, the Percent Effect came to 12.5%.
On to `CCC(C)C(=O)N(Cc1ccccn1)C1CC1` (stereo not given), for which the Percent Effect was 2.05%.
Turning to `Cc1nn(CCC(=O)NC2CCCOC2)c(C)c1C` (stereo not given), the Percent Effect worked out at 12.2%.
In the case of `Cc1nc(C(C)C)sc1C(C)N(C)C(=O)c1ccc(=O)n(C)n1` (stereo not given) it was -6.04%; in that of `C[C@H](O)c1cnn(-c2ccccc2)c1`, 3.7%; in that of `Cc1cnn(CCCNC(=O)NCCC(=O)Nc2ccccc2)c1`, 11.1%.
With `Cc1cccc(CN2CCOCC2c2[nH]ncc2C)n1` (stereo not given), the Percent Effect was found to be 16.3%.
Consider `O=C(OCC1CCCN1)c1cccc(NC(=O)c2ccco2)c1` (stereo not given), for which the Percent Effect is -4.3%.
In the case of `CN(C)c1ccc(C(=O)N(Cc2ccncc2)CC2CCCO2)nn1` (stereo not given) it was -3.6%.
`Cc1nc(CC(C)C)cc(C(=O)N2C[C@@H](N(C)C)[C@H](C(C)C)C2)n1`: the Percent Effect was -4.31%.
As to `Cc1nc(O)cc(CN2C[C@H](NS(=O)(=O)N(C)C)[C@@H](C3CC3)C2)n1`, the Percent Effect was -5.32%.
The result for `COc1ccc(Cl)cc1C(C(=O)O)N1CCSCC1` (stereo not given) reads 3.31%; that for `CS(=O)(=O)CC1(CNc2cc(C#N)c3cc(Cl)ccc3n2)CC1`, -0.595%; that for `CCc1nc2n(n1)CC(NCc1nc3ccccc3o1)CC2` (stereo not given), 2.97%.
As to `Cc1nc(CC(C)C)cc(C(=O)N2C[C@@H](CN(C)C)[C@@H](CO)C2)n1`, the Percent Effect was -4.49%.
As to `Cn1ncnc1NCc1ccc(F)cc1`, the Percent Effect was -10.9%.
On to `NC(=O)N1CCCCCC1C1CCN(c2nccc(C(F)(F)F)n2)CC1` (stereo not given), for which the Percent Effect was -5.81%.
Take `Cc1cc(C2CCCN(Cc3nc(Cc4ccccc4)no3)C2)n[nH]1` (stereo not given): the Percent Effect came out at 3.74%.
As for `Cc1ncsc1C(=O)NCCCN1CCCCCC1=O`, the Percent Effect was -10%.
In the case of `CN1CSC[C@H]1C(=O)N1CCC(Cc2ccccc2F)CC1`, the Percent Effect turned out to be 0.306%.
Turning to `CC(C)[C@H](N)C(=O)N1CCCC(C2=Nc3ccccc3S(=O)(=O)N2)C1` (stereo not given in full), the Percent Effect is 7.27%.
Consider `Fc1ccc(COCC2CCN(Cc3ccccn3)CC2)cc1`, for which the Percent Effect is 1.48%.
Regarding `Cc1n[nH]c(C)c1CCN(C)c1ccc(-c2nc(C3CC3)no2)cn1`, the Percent Effect was -6.17%.
On to `COc1ccc(CC2(CO)CCN(c3cc(N)ncn3)CC2)cc1`, for which the Percent Effect came out at 8.25%.
`Cc1ncccc1CNC(CCO)C1CCCCC1` (stereo not given): the Percent Effect is -0.143%.
With `COCCC1(C(=O)O)CCCN(c2cc(C)c3ccccc3n2)C1` (stereo not given), the Percent Effect is 3.66%.
Turning to `Cc1cc(C(=O)NCCN2CCCCC2)nn1C(C)(C)C`, the Percent Effect was found to be 24.9%.
The result for `CN1CC2(CCN(C(=O)c3ccc(=O)n(C)c3)CC2)CC1=O` reads -1.98%.
For the compound `CCN(CC(=O)NC)C(=O)c1sc(Cc2ccccc2)nc1C`, the Percent Effect was -3.98%.
The result for `COc1cc(CCC(=O)N2CCC(c3cc4ncc(C)nc4[nH]3)C2)on1` (stereo not given) reads -0.349%.
Take `CN1CCCC(CNC(=O)CN(C)S(=O)(=O)c2cccnc2)C1` (stereo not given): the Percent Effect is -10.7%.
For `Cc1cccc(COc2ccc(C(C)NS(N)(=O)=O)cc2)c1` (stereo not given), the Percent Effect stood at 7.65%.
The result for `O=C1NCCCCC1NC(=O)N1CCCc2cc(F)ccc21` (stereo not given) reads 6.88%; that for `CC(C)[C@@H]1CN(C(=O)CN(C)Cc2ccc(F)cc2)C[C@H]1C(=O)O`, 0.85%.
The result for `Cc1cccc(COc2ccc(C(C)NC(=O)CNC(N)=O)cc2)c1` (stereo not given) reads 1.42%.
Turning to `CCOC(=O)c1n[nH]cc1CN1CCOC(Cc2ccc(F)cc2)C1` (stereo not given), the Percent Effect worked out at 1.89%.
The result for `Cc1nccn1CCCN1CCCC(c2nccn2C)C1` (stereo not given) reads -14.7%; that for `CS(=O)(=O)CCN1CCSCC1c1ccc(Cl)cc1` (stereo not given), -2.02%; that for `CCc1oc(C(=O)NC(C)Cc2cnccn2)cc1CN1CCCC1` (stereo not given), 0.442%.
